# A selection: hits, their analogues and other compounds. The true share with any hit is near 0.39%.
# Anesthetic bind: candidate novel general anesthetic via apoferritin binding; apoferritin/1-aminoanthracene competitive binding, fluorescence; Potency, µM (highest dose often 77.5 µM), inactives show at the highest dose activity change, negative = displacement, actives largely listed as inhibitors; 350,000 compounds, 0.074% hits; AID 485281; also: potency is read from the fitted curve at half-maximal effect; % is scaled to controls: 0 for no effect and ±100 for the full control effect; nearly all actives have a fitted effect of over 20% in size
# Target sequence (P02791 2-175 limits assumed): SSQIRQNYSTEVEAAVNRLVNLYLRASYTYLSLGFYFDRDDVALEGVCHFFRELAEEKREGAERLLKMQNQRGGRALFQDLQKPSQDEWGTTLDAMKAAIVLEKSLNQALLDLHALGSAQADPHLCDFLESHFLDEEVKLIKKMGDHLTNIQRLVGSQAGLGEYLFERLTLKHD
#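 Apoferritin-based anesthetic binding model; compound displacement of fluorescent 1-AMA measured as endpoint fluorescence after 10 minutes at room temperature, scaled to free-ligand and complex controls.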
# MmCpn inh: M. maripaludis TRiC chaperonin inhibition; AID 504842; 330,000 compounds, 0.031% hits; purified Mm-Cpn ATPase, ADP Transcreener TR-FRET; Potency, µM (titrated, usually from 76.9 µM), without a hit: at the highest dose activity, negative = inhibition, most hits filed as inhibitors; also: potency is read from the fitted curve at half-maximal effect; % is scaled to controls: 0 for no effect and ±100 for the full control effect; nearly all actives have a fitted effect of over 80% in size
#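 ATPase read-out: TR-FRET ADP immunoassay (anti-ADP Eu cryptate vs ADP-d2), ex 320 nm, em 590/665 nm; signal drops as ADP forms. Enzyme 25 nM, ATP 10 uM, 30 min at 37°C after 10 min compound preincubation.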
# CCT chaperon mod: cytosolic chaperonin activity modulation; purified chaperonin ATPase assay, HTRF ADP detection, 30 min; activity change, % (concentration not given with the values), hits read low; 360,000 compounds, 0.3% hits; AID 651819; in the data active = activity change below about -30%; also: % is scaled to controls: 0 for no effect and ±100 for the full control effect
#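 Nucleotide hydrolysis assay: TRiC at 20–40 nM final (set by batch activity) with 10 uM ATP, 30 min at 37 °C, in presence of 76 uM compound. Detection by competitive ADP HTRF, 30 min ambient.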
# ERG Ets-DNA blk: inhibitors of human ERG Ets domain-DNA interaction; fluorescence polarization, His-ERG Ets domain / labelled DNA; Potency, µM (doses to about 76.9 µM), without a hit: top-dose FP activity, negative = inhibition, hits mostly inhibitors; P11308; AID 624246; 370,000 compounds, 0.028% hits; active = well fitted inhibition curve with a large enough effect in the polarisation, with a control signal flat; inconclusive = small, poorly fitted or top-dose-only effect, or effect the other way, or a change in a side signal; inactive = no such curve, though single readings can be large or run the other way; the % refers to the polarisation;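 also: polarization taken with two DNA probes labelled with fluorescein and Texas red; potency is read from the fitted curve at half-maximal effect; % of control where 0% means no effect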
# Target sequence (P11308 whole entry, looked up, the tested form may be a part): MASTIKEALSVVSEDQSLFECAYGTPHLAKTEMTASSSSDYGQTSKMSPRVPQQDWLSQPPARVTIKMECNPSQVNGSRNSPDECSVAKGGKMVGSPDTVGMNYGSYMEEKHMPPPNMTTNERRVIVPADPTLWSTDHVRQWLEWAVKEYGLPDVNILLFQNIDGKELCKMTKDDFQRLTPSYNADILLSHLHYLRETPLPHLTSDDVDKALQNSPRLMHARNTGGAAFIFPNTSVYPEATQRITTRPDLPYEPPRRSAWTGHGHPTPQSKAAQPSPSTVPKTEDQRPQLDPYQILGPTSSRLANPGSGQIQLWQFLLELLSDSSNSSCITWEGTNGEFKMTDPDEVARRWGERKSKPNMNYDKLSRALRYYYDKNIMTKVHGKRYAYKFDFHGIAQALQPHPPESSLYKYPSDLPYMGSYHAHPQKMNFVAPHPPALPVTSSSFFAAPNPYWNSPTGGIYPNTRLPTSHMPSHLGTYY
#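 His-tagged ERG Ets domain (1 uM in the protein solution; 300mM KCl, 50mM Tris-HCl, 1mM EDTA, 1mM DTT, pH 7.5) received compound, then a probe mix of 5 nM fluorescein-DNA and 100nM Texas-615-DNA. Fluorescence polarization was read for both dyes.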
# * hit, by the source's call; ? = inconclusive; · = no result shown; [ ] = dose if it differs, or a comment. Unless noted, calls follow the shape of the dose curve; as a rule, active = well fitted curve in the direction sought with a large enough effect; inconclusive = small, poorly fitted or top-dose-only effect, or another doubt; inactive = no such curve, though single readings can be large; an effect the other way counts as inactive or inconclusive.
SMILES,Anesthetic bind,MmCpn inh,CCT chaperon mod,ERG Ets-DNA blk
O=C(N/N=C1/C[C@@H](O)[C@@H](O)[C@@H]2[C@H]3C(=O)N(c4ccc(F)cc4F)C(=O)[C@@H]3CC[C@@H]12)OCc1ccccc1,-7.3%[15.3 µM],·,·,·
Nc1ccc2c3c(cccc13)C(=O)N(c1ccccc1)C2=O,127.3%,-2.9%,-3.0,25.1µM*
CCCCCSc1nnc2c(n1)OC(c1ccc(C)s1)N(C(C)=O)c1ccccc1-2 (configuration not stated),-20.6%,·,·,0.1%
O=C(OCc1c(F)cccc1Cl)c1cnc2ccccc2n1,-15.5%,-5.1%,0.1,17.8%
C=CC1CN2CCC1C[C@H]2C(O)c1ccnc2ccc(OC)cc12 (some centres not stated),-4.7%,·,·,·
Cc1onc(-c2ccccc2Cl)c1C(=O)NCC(=O)O,-3.8%,0.4%,-3.1,0.2%
O=C(COc1ccccc1O)c1cccs1,28.2µM*,0.3%,0.0,2.7%
COc1cc(CNc2ncnc3c2ncn3[C@H]2CN(Cc3ccccc3)C[C@@H](COC(C)=O)O2)cc(OC)c1OC,·,·,-37.7*,·
C=CCn1c(SCC(=O)N2CCOCC2)nnc1C(C)NC(=O)c1ccccc1 (configuration not stated),1.8%,2.4%,-47.5*,6.7%
O=C(NC1CC1)c1cccc(NC(=O)c2cc(S(=O)(=O)N3CCOCC3)ccc2Cl)c1,·,-1.2%,-32.0*,1.9%
O=C(NCc1ccccc1)[C@]1(C(F)(F)F)C[C@H](CCCO)CCCO1,-1.6%,·,·,·
CCCCN(C)CCCNC(=O)c1cn(CC)c2ccc(S(=O)(=O)N3CCc4ccccc4C3)cc2c1=O,-7.9%,-4.8%,-59.3*,5.5%
CC(C)(C)c1ccc(-c2nnc(SCC(=O)O)n2N)cc1,-6.9%,-1.0%,0.0,-0.1%
CC(C)(C)c1ccc(CSc2nc(N)cc(=O)[nH]2)cc1,1.0%,-1.3%,-54.6*,-6.8%
O=C(CCn1nc(-c2ccccc2)c2ccccc2c1=O)Nc1cccnc1,-13.9%,-0.4%,0.2,-14.2%
COc1ccc(CC(=O)NNC(=O)COc2ccc3ccccc3c2)cc1,-9.0%,39.8µM*,0.2,-2.2%
Cc1ccc(-n2nc3cc(C)c(N)cc3n2)cc1,184.2%,-3.8%,-2.0,-0.4%
O=C1OC2(c3ccccc31)c1cc(I)c(O)c(I)c1Oc1c2cc(I)c(O)c1I,-14.7%,31.6µM*,·,·
CO[C@H]1COC(=O)C/C=C\[C@H](C)[C@@H](NS(=O)(=O)c2ccc(C)cc2)COC(=O)C/C=C\[C@@H]1C,-13.9%[15.3 µM],·,·,·
CCOC(=O)c1ccccc1NC(=O)c1cccnc1,31.8%,3.4%,0.0,-11.9%
Cc1ccccc1NC(=O)c1c(C)nn(-c2ccccc2)c1Cl,-12.0%,0.4%,-39.8*,-5.4%
COc1ccc(C(=O)NC(=O)COC(=O)CCS(=O)(=O)c2ccc(C)cc2)cc1,·,3.0%,-1.3,-10.3%
CSCCC(NC(=O)/C(=C\c1ccco1)NC(=O)c1ccco1)C(=O)O (configuration not stated),2.6%,-0.7%,1.3,6.8%
COc1ccc(NC(=O)Nc2cccc(NC(C)=O)c2)c(OC)c1,0.6%,0.8%,-43.0*,3.6%
CCN(CC(=O)Nc1cc(Cl)ccc1C)C(=O)C1CC(=O)N(Cc2ccccc2)C1 (configuration not stated),·,0.4%,-1.7,-4.8%
SMILES,Anesthetic bind,MmCpn inh,CCT chaperon mod,ERG Ets-DNA blk
O=S(=O)(c1cccc(-c2nnc(-c3ccc(Br)cc3)o2)c1)N1CCCCCC1,-11.7%,-3.3%,-57.8*,-3.6%
CCN1C(=O)/C(=C\N(C)C)S/C1=N\S(=O)(=O)c1ccc(C)cc1,-2.9%,0.6%,-45.2*,-3.5%
CCCn1c(O)c(N=NC(=O)CNC(=O)/C=C/c2ccc(OC)cc2)c2ccccc21,-13.8%,1.6%,-0.4,-5.0%
C=CCc1ccccc1OCC(=O)NNC(=S)NCc1ccccc1,-22.8%,3.4%,-33.5*,-4.9%
COc1cc(OC)cc(C(=O)Nc2ccc3nc(N4CCCCC4)cc(C)c3c2)c1,211.7%,·,·,0.9%
O=C(NNC(=S)Nc1ccccc1)c1cccs1,5.7%,0.3%,-4.0,-0.7%
Cc1cc(=O)[nH]c(=S)n1-c1ccccc1,4.2%,4.3%,-34.1*,·
CC(C)C[C@H](NC(=O)[C@H](CO)NC(=O)[C@H](C)NC(=O)[C@H](CCCN=C(N)N)NC(=O)[C@H](CCCN=C(N)N)NC(=O)[C@@H](N)CC(C)C)C(=O)NCC(=O)O,-0.5%,·,·,·
CC(NC(=O)CN1CCCC1)C12CC3CC(CC(C3)C1)C2 (configuration not stated),-12.0%,1.7%,-1.9,-8.5%
CCC1CCCCN1C(=O)CSc1nnc2nc(C)cc(C)n12 (configuration not stated),·,-1.3%,-39.8*,-6.3%
Cc1cn(C2OC(COC(=O)c3ccccc3)C(O)C2O)c(=O)[nH]c1=O (configuration not stated),-2.1%,-0.7%,-31.9*,·
Cc1ccc(-c2ccc(=O)n(CC(=O)NCc3ccc(F)cc3)n2)cc1,8.91µM*,2.5%,-1.0,10.2%
COc1ccc(C2/C(=C(\O)c3ccc4c(c3)OCCO4)C(=O)C(=O)N2Cc2cccnc2)cc1 (configuration not stated),4.2%,?,-57.9*,8.8%
CCc1ccc(CN2CCCC(C(=O)Nc3ccccc3-c3ccc(OC)cc3)C2)o1 (configuration not stated),-5.0%,-0.7%,-1.5,31.6µM*
CCOC(=O)C1CCCN(C(=O)c2cccc(NC(=O)c3nsc4ccccc34)c2)C1 (configuration not stated),?,·,·,4.8%
Cc1ccc(NC(=O)COc2ccc(/C=N/NC(=O)CSCc3ccccc3)cc2)cc1,5.7%,0.7%,-2.9,-7.3%
Cc1ccc(S(=O)(=O)n2cc(-c3ccccc3)c3ccccc32)cc1,·,0.7%,-30.9*,7.0%
COc1ccc(/C=C(\NC(=O)c2ccccc2)C(=O)NC2CCCCC2)cc1,-6.8%,·,·,-7.7%
Cc1cc(C)n(CC(=O)Nc2cccc(C(F)(F)F)c2)n1,-13.0%,0.9%,0.1,3.6%
CC(C)(C)c1ccc(C(=O)NC(=O)COC(=O)CCS(=O)(=O)c2ccccc2)cc1,·,-2.3%,-67.9*,-14.0%
COc1cc2sc(-c3ccc(S(C)(=O)=O)cc3)c(C(=O)NCCCCO)c2cc1OC,·,-5.0%,-2.7,1.0%
O=C(CSc1nnc(CNC(=O)c2ccco2)o1)Nc1ccc(F)cc1,-3.4%,1.7%,-0.4,13.7%
COC(=O)c1c(NC(=O)COc2cccc(C(F)(F)F)c2)sc2c1CCCC2,-1.8%,·,·,-2.3%
Cc1cccc(C)c1OCC(=O)Nc1ccccc1C(F)(F)F,-23.9%,0.8%,-37.6*,-3.4%
O=C1c2ccccc2C(=O)N1CCC1=CCCCC1,22.4µM*,1.4%,0.0,-13.0%

# Screening data deposited in PubChem by National Center for Advancing Translational Sciences (NCATS).
